Assay outcomes from PubChem.
Compounds with a hit are over-represented: about 19% of the library has one in this group of screens.
HT1080-NT tox: qHTS for induction of synthetic lethality in tumor cells producing 2HG: qHTS for the HT-1080-NT fibrosarcoma cell line. HT-1080-NT fibrosarcoma viability, CellTiter-Glo ATP luminescence, 48 h. Potency, µM (series often up to 46.1 µM), without a hit: top-dose activity, negative = less viability, actives largely listed as cytotoxic. actives 1.6% (n = 360,000). AID 686970, 2013;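 note: NT is the 2HG producing partner of a matched IDH1 knockdown line; potency is the fitted concentration of half-maximal effect; 0% = DMSO-treated cells and -100% = media-only wells without cells; nearly all actives have a fitted effect of over 55% in size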
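A 48-hour cytotoxicity screen used HT-1080-NT cells plated 2 hours before compound delivery. ATP-based CellTiter-Glo luminescence measured viability, normalized to DMSO and no-cell controls.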
HT1080 IDH1KD tx: qHTS for induction of synthetic lethality in tumor cells producing 2HG: qHTS for the HT-1080-IDH1KD cell line. actives 2% (n = 360,000). AID 686971, 2013. Potency, µM (doses to about 46.1 µM), for inactives: at the highest dose activity, negative = toxicity, actives largely listed as cytotoxic. HT-1080 IDH1 knockdown viability, ATP luminescence, 48 h;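 note: potency is the fitted concentration of half-maximal effect; 0% = DMSO wells and -100% = cell-free medium wells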
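HT-1080-IDH1KD cells (IDH1 knocked down), 750/well in RPMI with 5% FBS, treated with compound 48 h at 37 degrees C. Viability by CellTiter-Glo luminescence, normalised to DMSO and no-cell wells; concentration-response curves classed.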
IL1B secr inh: qHTS for Inhibitors of Inflammasome Signaling: IL-1-beta AlphaLISA Primary Screen. THP-1 LPS/ATP IL-1B secretion, AlphaLISA, 16 h; hits give low values. activity change, % at 57.5 µM. actives 4.7% (n = 360,000). AID 743279, 2014; in the data active = activity change below about -50%; inconclusive = mostly about -30% to -49%
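Secreted IL-1B measured by AlphaLISA bead assay after 16 h compound exposure of THP-1 cells; compounds (final up to 57.5 uM) added 1 h before LPS (250 ng/mL) and ATP (1.25 mM) stimulation; lower signal means less secretion.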
TDP1 cell noCPT: qHTS for Inhibitors of human tyrosyl-DNA phosphodiesterase 1 (TDP1): qHTS in cells in absence of CPT; DT40 Tdp1-/- hTDP1 cells, no CPT, ATP luminescence, 48 h; Potency, µM (series often up to 46.2 µM), for the others: top-dose activity change, negative = growth inhibition, usual class: inhibitors; actives 15% (n = 420,000); note: potency is the fitted concentration of half-maximal effect; nearly all actives have a fitted effect of over 55% in size
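Growth kinetics read by CellTiter-Glo luminescence after ≥48 hr at 37 °C. Cells: DT40 Tdp1-/- stably carrying human TDP1, 400 per well, compound exposure in the absence of CPT (DMSO vehicle).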
TDP1 cell CPT: qHTS for Inhibitors of human tyrosyl-DNA phosphodiesterase 1 (TDP1): qHTS in cells in presence of CPT; chicken DT40 Tdp1-/-;hTDP1 cells + 20 nM CPT, ATP luminescence, 48 h; Potency, µM (doses to about 46.2 µM), for inactives: at the top dose activity change, negative = growth inhibition, hits mostly inhibitors; actives 12% (n = 420,000); note: potency is the fitted concentration of half-maximal effect; nearly all actives have a fitted effect of over 55% in size
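Chicken DT40 Tdp1-/- cells complemented with human TDP1, 400 cells/well, exposed to compounds plus 20 nM camptothecin for at least 48 h at 37 C; viability read as ATP content by CellTiter-Glo luminescence.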
Active calls of the source: *; ? = inconclusive; . = no result given; ! = a repeat was not active; [ ] = another dose, or the depositor's remark. Unless noted, calls come from the whole dose curve; as a rule, active = well fitted curve in the direction sought with a large enough effect; inconclusive = small, poorly fitted or top-dose-only effect, or another doubt; inactive = no such curve, though single readings can be large; an effect the other way counts as inactive or inconclusive. Unless noted, % is set by controls: 0 for no effect and ±100 for the full control effect.

SMILES	HT1080-NT tox	HT1080 IDH1KD tx	IL1B secr inh	TDP1 cell noCPT	TDP1 cell CPT
CCOc1ccc(-c2cn3c(n2)sc2cc(C(=O)NCCCN(CC)CC)ccc23)cc1	.	.	.	0.82µM*	0.73µM*
Cc1ccccc1N=C1NC(=O)/C(=C/c2cccn2C)S1	-29%	-27%	-1	23µM*	16µM*
COc1ccc2c(c1)[nH]c1c(Cl)ncnc12	5%	9%	-95*	?	?
CCOc1ccc(NC(=O)CC2C(=O)N(c3ccccc3)C(=O)N2Cc2cccc(OC)c2)cc1 (configuration not stated)	.	.	.	21µM*	10µM*
COc1ccc(OCCSc2nnc(CCNC(=O)c3ccc(Cl)c(Cl)c3)n2C)cc1	-18%	-30%	-1	?	25µM*
COCCCNC(=O)C(=O)Nc1ccc2c(c1)N(S(=O)(=O)c1cccs1)CCC2	?	2.3µM*	19	0.58µM*	0.65µM*
COc1cc(Cl)c(C)cc1NC(=O)CSc1nnc(CCC(=O)O)c(=O)[nH]1	7%	12%	1	-7%	24%
COc1cc2c(cc1OC)CN(C(=O)c1ccccc1C(=O)O)CC2	16%	-4%	11	-5%	-3%
C/C(Cn1nnc([N+](=O)[O-])n1)=N\NC(=O)c1ccccc1O	?	?	-4	18µM*	15µM*
Cc1ccc(NC(=O)CSCC(=O)Nc2cc(C(F)(F)F)ccc2N2CCOCC2)cc1	-8%	-27%	-5	21µM*	18µM*
COCCNc1nc(C)cc(-c2cc(C(=O)NCc3ccccc3)on2)n1	-8%	-9%	-1	2%	-20%
COc1ccc(NC(=O)CN(c2ccc(C)cc2)S(=O)(=O)c2cccs2)cc1OC	.	.	.	-2%	2%
CCOC(=O)CN1N=C(c2ccc(Cl)cc2)CCC1=O	5%	12%	1	-11%	0%
Cn1[nH]c(-c2ccccc2)c(/C=N/O)c1=O	1%	16%	0	16µM*	?
Cc1ccccc1Cn1c(Cc2ccccc2)nc2ccccc21	0%	1%	-20	18µM*	?
CC1Cc2ccccc2C(CCc2ccccc2)=N1 (configuration not stated)	7%	-2%	-1	?	-30%
COc1c(C)cccc1C(=O)Nc1ccc(-c2nc3ccccc3s2)c(Cl)c1	.	.	.	12µM*	?
Cn1nc(C(=O)NCc2ccccc2)c2c1-c1ccccc1S(=O)(=O)C2	9%	4%	-11	?	-1%
Cc1cc(Cl)c2oc(C(=O)N(C)CCCN3CCOCC3)c(C)c2c1	-29%	-4%	0	16µM*	?
O=C(O)c1ccc(S(=O)(=O)N2CCc3ccccc3C2)cc1	2%	1%	81	15%	0%
COC(=O)[C@H](C)N(Cc1ccc(Cl)c(Cl)c1)S(=O)(=O)CCN1CCN(c2ccccc2)CC1	0%	1%	-2	18µM*	?
O=C(c1ccccc1Oc1ccc(C(F)(F)F)cc1[N+](=O)[O-])N1CCOCC1	3%	3%	9	16%	-5%
COc1ccc(C(=O)Nc2ccccc2C(=O)N/N=C/c2ccccn2)cc1OC	?	?	.	6.5µM*	4.6µM*
CCOC(=O)C1=NNC(C(=O)c2ccc(OC)cc2)C1c1ccccc1 (configuration not stated)	0%	-1%	1	?	?
c1ccc(Nc2ncnc3ccc(-c4cccnc4)cc23)cc1	.	.	.	18µM*	?
SMILES	HT1080-NT tox	HT1080 IDH1KD tx	IL1B secr inh	TDP1 cell noCPT	TDP1 cell CPT
Cc1ccc(C(=O)NC(=S)Nc2ccc(N3CCOCC3)cc2)cc1C	1%	1%	0	15µM*	?
COc1ccc(C(CCN2CCCC(C)C2)c2c(OC)cc(OC)c3c(C)cc(=O)oc23)cc1 (configuration not stated)	-7%	-7%	-29	23µM*	13µM*
CC(C)CCNC(=O)c1onc(CSc2ccc(F)cc2)c1C(=O)NCCC(C)C	2%	6%	-6	?	?
O=C(CC1NCCNC1=O)Nc1cccc(F)c1 (configuration not stated)	.	.	.	-8%	-2%
Cc1ccccc1NS(=O)(=O)c1ccc(NC(=O)N2CCCCC2)cc1	0%	-11%	-3	?	?
O=C(NCCN1CCOCC1)c1ccc2c(c1)N(Cc1ccc(Cl)cc1)C(=O)CS2	-14%	?	-8	?	?
COc1ccccc1CNC(=O)CCc1ccccc1	4%	4%	5	18µM*	?
Cc1csc2nc(-c3cccc(NC(=O)c4c(F)cccc4F)c3)cn12	.	.	.	23µM*	23µM*
CCN(c1ccc(C)cc1C)S(=O)(=O)c1nnc(NC(=O)C(C)(C)C)s1	-4%	-10%	-6	?	?
O=C(CNc1ccccc1)c1ccc([N+](=O)[O-])cc1	2%	2%	3	16µM*	15µM*
CC(C)N(C(=O)[C@H]1C[C@H](CC(=O)NCC23CC4CC(CC(C4)C2)C3)C(=O)N2CCc3c([nH]c4ccc(Cl)cc34)[C@]12C)C(C)C	?	?	-75*	13µM*	18µM*
Cc1ccc(C)c(N2N=C(C(=O)Nc3ccccc3N3CCOCC3)CCC2=O)c1	0%	-1%	-10	?	?
O=C(Oc1ccc(N(Cc2cccs2)C2=NS(=O)(=O)c3ccccc32)cc1)c1ccccc1Cl	14%	9%	18	5.8µM*	6.5µM*
CC1=C(C(=O)OC(C)C)C(c2cccs2)C(C(=O)OC(C)C)=C(C)N1	?	?	-73*	12µM*	?
COc1ccc(CN2Cc3ccccc3OC(c3ccccc3OC)C2)c(O)c1 (configuration not stated)	.	.	.	?	-1%[9.04 µM]
CCC(/C=C/C(C)C1CCC2C3CCC4=CC(=O)CC[C@@]4(C)C3CC[C@@]12C)C(C)C (some centres not stated)	.	.	.	4%	-9%
CC1Cc2cc(S(=O)(=O)N3CCC(C(N)=O)CC3)ccc2N1C(=O)C1CC1 (configuration not stated)	8%	0%	4	-1%	-12%
Cc1ccc(SCC(=O)NC2CCCCCC2)cc1	3%	5%	1	?	-2%
N=c1c2c(ncn1CCN1CCOCC1)Oc1cc(O)ccc1C2c1ccccc1 (configuration not stated)	?	-15%	-75*	?	1%
COc1ccc(CNC(=O)NC(C)(C)c2cccc(C(C)(C)NC(=O)NCc3ccc(OC)cc3)c2)cc1	-26%	-16%	23	-22%	-15%
